Measured values from PubChem BioAssay (EPA / NIEHS).
Several values for one entry are separate records, joined by “and”; a condition that tells them apart may be missing. Equal values may be shown once. Results filed as inconclusive are left out. Where a structure was tested more than once in an assay, its records may differ in their call. Activity calls are given as the source filed them. Rule for the calls, unless noted: active = hit-call score of the fitted dose curve at least 0.9, where 1 is the maximum; inactive = score below 0.9.

Assays:
[1] = ACEA_ER_80hr: ACEA Biosciences xCELLigence Real-Time Cell Analysis on Estrogen Receptor Agonism for Proliferation (AID 2282667; active = hit-call score of the fitted dose curve at least 0.9, where 1 is the maximum); details: T47D proliferation, impedance (xCELLigence), 80 h
Method in brief: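 T-47D cells monitored by electrical impedance (xCELLigence) with compound present throughout; 80 h timepoint, positive-direction fitting versus DMSO. Eight-point 1:4 dilutions from 100 uM final, duplicate plates.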

[2] = ATG_CRE_CIS: Attagene CIS-FACTORIAL HepG2 Assay for human cAMP Responsive Element (CRE) binding protein 3 (AID 2282926); details: HepG2 CRE cis-reporter, Attagene multiplexed mRNA; actives raise or lower the signal
Method in brief: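 Induced reporter mRNA from a CRE cis element, measured in HepG2 among many multiplexed units at 24 h. Detection used RT-PCR plus capillary electrophoresis of fluorescent fragments; DMSO served as negative control.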

[3] = biological target: CCAAT/enhancer-binding protein beta (Homo sapiens) (UniProt P17676); assay: ATG_C_EBP_CIS: Attagene CIS-FACTORIAL HepG2 Assay for human CCAAT/Enhancer Binding Protein (C/EBP) beta (AID 2282927); details: HepG2 Attagene cis-factorial transcription factor reporter; actives raise or lower the signal
Method in brief: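 Following a 24 h incubation with test chemical, transfected HepG2 cells yielded RNA whose reporter transcripts were quantified by RT-PCR and fluorescent capillary electrophoresis, with DMSO serving as baseline for bidirectional fitting.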

[4] = ATG_CMV_CIS: Attagene CIS-FACTORIAL HepG2 Assay for human CMV (Internal Marker) (AID 2282928); details: HepG2 CMV promoter reporter, transcription factor profiling; actives raise or lower the signal;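 note: endpoint acts as a background internal control marker rather than a target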
Method in brief: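 Bidirectional fits against DMSO are applied to reporter mRNA, read by RT-PCR with capillary electrophoresis, from HepG2 cells exposed 24 h. The endpoint serves as an internal CMV background marker within the cis-factorial reporter panel.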

[5] = ATG_DR4_LXR_CIS: Attagene CIS-FACTORIAL HepG2 Assay for human Liver X Receptor (LXR), DR4 submotif (AID 2282929); details: HepG2 Attagene DR4 cis-reporter, mRNA transcription; actives raise or lower the signal
Method in brief: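 HepG2 cells transiently transfected with cis-promoter-driven multiplexed reporter units (DR4 element) were dosed for 24 h. Reporter mRNA was quantified by RT-PCR, fluorescent primer extension, HpaI digestion and capillary electrophoresis; bidirectional fitting versus DMSO baseline.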

[6] = biological target: Aryl hydrocarbon receptor (Homo sapiens) (UniProt P35869); assay: ATG_Ahr_CIS: Attagene CIS-FACTORIAL HepG2 Assay for human Aryl Hydrocarbon Receptor (Ahr) (AID 2282930); details: HepG2 AhR cis-factorial reporter transcription; actives raise or lower the signal
Method in brief: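 Values derive from bidirectional fitting against DMSO negative control. Underlying signal: cis-element reporter mRNA in transiently transfected HepG2, harvested 24 h post-dose and measured by RT-PCR plus capillary electrophoresis.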

[7] = ATG_AP_1_CIS: Attagene CIS-FACTORIAL HepG2 Assay for human Activator Protein 1 (AP-1) (AID 2282931); details: HepG2 Attagene cis-factorial AP-1 reporter mRNA; actives raise or lower the signal
Method in brief: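 HepG2 cells transiently transfected with cis-element-driven multiplex reporter units; 24 h compound exposure. Reporter mRNA quantified by RT-PCR, FAM-labelled fragments resolved by capillary electrophoresis; bidirectional fit versus DMSO baseline.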

[8] = ATG_AP_2_CIS: Attagene CIS-FACTORIAL HepG2 Assay for human Activator Protein 2 (AP-2) (AID 2282932); details: HepG2 AP-2 cis-reporter, Attagene transcription factor profiling; actives raise or lower the signal
Method in brief: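 Assay in transfected HepG2 with promoter-regulated reporters, 24 h incubation after dosing. Signal is reporter mRNA fluorescence (RT-PCR, capillary electrophoresis), analysed for both increases and decreases relative to DMSO controls.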

[9] = ATG_BRE_CIS: Attagene CIS-FACTORIAL HepG2 Assay for human Bone Morphogenetic Protein (BMP) Response Element (BRE) (AID 2282933); details: HepG2 BMP response element reporter, Attagene transcription factor profiling; actives raise or lower the signal
Method in brief: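 Endogenous transcription factor activity at a BMP response element was monitored in transfected HepG2 cells 24 h after dosing. Fluorescent RT-PCR products were resolved by capillary electrophoresis, and activity was fitted in both directions versus DMSO.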

[10] = biological target: Retinoic acid receptor alpha (Homo sapiens) (UniProt P10276); assay: ATG_DR5_RAR_CIS: Attagene CIS-FACTORIAL HepG2 Assay for human Retinoic Acid Receptor Alpha (RARE), DR5 submotif (AID 2282934); details: HepG2 Attagene cis-factorial RARE DR5 reporter, mRNA; actives raise or lower the signal
Method in brief: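 Endpoint fitted in both directions relative to DMSO as negative control. It reflects DR5 cis-element reporter mRNA induction in transiently transfected HepG2 cells, measured 24 h after dosing through RT-PCR and fluorescent capillary electrophoresis.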

Measured: AC50

Chain of Aryl hydrocarbon receptor (Homo sapiens) (P35869 whole entry, looked up): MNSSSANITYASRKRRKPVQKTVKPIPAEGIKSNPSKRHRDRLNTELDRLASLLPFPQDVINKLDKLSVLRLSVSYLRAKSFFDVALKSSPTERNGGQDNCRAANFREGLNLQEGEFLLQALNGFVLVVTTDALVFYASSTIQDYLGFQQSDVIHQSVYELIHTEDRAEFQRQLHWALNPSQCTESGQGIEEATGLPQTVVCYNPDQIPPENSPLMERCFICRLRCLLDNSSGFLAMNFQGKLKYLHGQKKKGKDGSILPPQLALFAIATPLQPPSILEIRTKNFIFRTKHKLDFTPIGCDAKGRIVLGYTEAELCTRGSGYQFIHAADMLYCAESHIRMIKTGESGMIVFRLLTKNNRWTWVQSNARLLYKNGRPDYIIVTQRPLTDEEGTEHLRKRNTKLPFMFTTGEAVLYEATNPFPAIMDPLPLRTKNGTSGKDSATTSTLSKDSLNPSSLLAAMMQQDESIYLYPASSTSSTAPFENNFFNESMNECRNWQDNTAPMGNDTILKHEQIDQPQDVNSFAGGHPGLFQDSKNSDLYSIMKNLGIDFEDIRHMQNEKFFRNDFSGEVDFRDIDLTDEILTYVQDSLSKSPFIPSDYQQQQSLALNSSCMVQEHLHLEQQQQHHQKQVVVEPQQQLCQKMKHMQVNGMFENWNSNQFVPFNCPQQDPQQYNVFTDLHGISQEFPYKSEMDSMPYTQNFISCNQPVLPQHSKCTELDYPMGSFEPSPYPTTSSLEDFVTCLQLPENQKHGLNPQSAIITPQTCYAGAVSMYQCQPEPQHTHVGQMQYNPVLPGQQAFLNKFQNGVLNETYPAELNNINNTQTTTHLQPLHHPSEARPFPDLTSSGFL
Chain of CCAAT/enhancer-binding protein beta (Homo sapiens) (P17676 whole entry, looked up): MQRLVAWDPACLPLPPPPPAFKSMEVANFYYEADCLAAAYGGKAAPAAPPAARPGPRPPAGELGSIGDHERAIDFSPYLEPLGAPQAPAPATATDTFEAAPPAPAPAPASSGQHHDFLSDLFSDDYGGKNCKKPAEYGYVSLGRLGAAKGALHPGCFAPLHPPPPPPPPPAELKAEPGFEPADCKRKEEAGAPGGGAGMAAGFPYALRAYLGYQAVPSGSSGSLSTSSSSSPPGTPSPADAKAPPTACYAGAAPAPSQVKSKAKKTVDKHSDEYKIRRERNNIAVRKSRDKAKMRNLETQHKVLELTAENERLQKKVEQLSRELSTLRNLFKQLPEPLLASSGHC
Chain of Retinoic acid receptor alpha (Homo sapiens) (P10276 whole entry, looked up): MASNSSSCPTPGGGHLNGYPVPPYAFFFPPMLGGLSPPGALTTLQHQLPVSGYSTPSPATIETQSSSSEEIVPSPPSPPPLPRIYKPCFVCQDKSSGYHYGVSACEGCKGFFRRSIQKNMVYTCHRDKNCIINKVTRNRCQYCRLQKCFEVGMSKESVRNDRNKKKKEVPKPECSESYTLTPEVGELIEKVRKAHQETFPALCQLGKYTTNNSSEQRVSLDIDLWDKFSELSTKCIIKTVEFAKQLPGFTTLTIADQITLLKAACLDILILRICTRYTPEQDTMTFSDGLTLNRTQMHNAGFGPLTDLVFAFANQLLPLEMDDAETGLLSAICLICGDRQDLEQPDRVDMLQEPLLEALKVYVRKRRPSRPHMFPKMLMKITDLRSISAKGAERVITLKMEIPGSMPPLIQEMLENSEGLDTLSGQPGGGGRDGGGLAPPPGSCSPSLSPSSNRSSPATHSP

CCCCCCOC(=O)c1ccccc1
inactive: [1] | [2] | [3] | [4] | [5] | [7] | [8] | [9] | [10]
active: [6] 50.4 µM

CCN(Cc1cccc(S(=O)(=O)O)c1)c1ccc(C(=C2C=CC(=[N+](CC)Cc3cccc(S(=O)(=O)O)c3)C=C2)c2ccc(O)cc2S(=O)(=O)[O-])cc1
active: [6] 33 µM
inactive: [1] | [2] | [3] | [4] | [5] | [7] | [8] | [9] | [10]

[Co]
inactive: [1] | [2] | [3] | [4] | [5] | [6] | [7] | [8] | [9] | [10]

CCN(CC)c1ccc2c(C)cc(=O)oc2c1
active: [2] 30.7 µM | [4] 26.5 µM | [9] 143 µM
inactive: [1] | [3] | [5] | [6] | [7] | [8] | [10]

CC(C)OC(=O)c1ccccc1C(=O)OC(C)C
inactive: [1] | [2] | [3] | [4] | [5] | [7] | [8] | [9] | [10]

N=C(N)C(F)(F)C(F)(F)C(F)(F)C(F)(F)C(F)(F)C(F)(F)C(F)(F)F
inactive: [1] | [2] | [4] | [6] | [8] | [9] | [10]
active: [3] 111 µM | [5] 211 µM | [7] 150 µM

CCCCCCCCC(F)(F)C(F)(F)C(F)(F)C(F)(F)C(F)(F)C(F)(F)F
inactive: [1] | [2] | [3] | [4] | [5] | [6] | [7] | [8] | [9] | [10]

CO[Si](OC)(c1ccccc1)c1ccccc1
inactive: [1] | [2] | [3] | [4] | [5] | [6] | [7] | [8] | [9] | [10]

FC(F)(I)C(F)(F)C(F)(F)C(F)(F)I
inactive: [2] | [3] | [4] | [5] | [7] | [8] | [9] | [10]
active: [1] 0.312 µM

O=S(=O)(O)C(F)(F)C(F)(F)C(F)(F)C(F)(F)C(F)(F)C(F)(F)C(F)(F)F
active: [3] 70.3 µM and 50 µM | [5] 29.7 µM | [7] 100 µM | [9] 100 µM
inactive: [1] | [2] | [4] | [5] | [7] | [8] | [9] | [10]

CCCCCCS
inactive: [1] | [2] | [3] | [4] | [5] | [8] | [9] | [10]

C1COCCN1
inactive: [1] | [2] | [3] | [4] | [5] | [6] | [7] | [8] | [9] | [10]

CC(C)(C)c1ccc(OC2CCCCC2O)cc1 (configuration not stated)
inactive: [1] | [2] | [3] | [5] | [8] | [10]
active: [4] 48.8 µM | [7] 24.5 µM | [9] 42.4 µM

CC(CCl)OP(=O)(OC(C)CCl)OC(C)CCl (configuration not stated)
inactive: [1] | [2] | [3] | [4] | [5] | [7] | [8] | [9] | [10]

CC(Cc1ccc(O)c(O)c1)C(C)Cc1ccc(O)c(O)c1 (configuration not stated)
active: [2] 22.9 µM
inactive: [1] | [3] | [4] | [5] | [6] | [7] | [8] | [9] | [10]

OCCCC(F)(F)C(F)(F)C(F)(F)F
inactive: [1] | [2] | [3] | [4] | [5] | [6] | [8] | [9] | [10]

FC(F)(F)C(F)(F)CNCC(F)(F)C(F)(F)F
inactive: [1] | [2] | [3] | [4] | [5] | [8] | [9] | [10]

COC(=O)CCC(F)(F)C(F)(F)C(F)(F)C(F)(F)F
inactive: [1] | [2] | [3] | [4] | [5] | [7] | [8] | [9] | [10]

Nc1ccc(Oc2cccc(Oc3ccc(N)cc3)c2)cc1
active: [2] 145 µM | [4] 45.1 µM | [5] 25.4 µM
inactive: [1] | [3] | [6] | [8] | [9] | [10]

FC1CC(F)(F)C(F)(F)C1(F)F (configuration not stated)
inactive: [1] | [2] | [3] | [4] | [5] | [6] | [8] | [9] | [10]

OCCCC(F)(F)C(F)(F)C(F)(F)C(F)(F)C(F)(F)C(F)(F)C(F)(F)F
active: [2] 51.4 µM | [5] 35.6 µM | [8] 75.5 µM
inactive: [1] | [2] | [3] | [4] | [5] | [6] | [8] | [9] | [10]

C=C(C)C(=O)OCC(F)(F)C(F)(F)C(F)(F)F
inactive: [1] | [2] | [3] | [4] | [5] | [6] | [7] | [8] | [9] | [10]
